The nature of assay [1]: antimalarial activity against Dd2 strain (AID 2302;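 active = growth inhibition above 50% at the single 2 µM test dose, taken to imply half-maximal potency below 2 µM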;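 also: 0% = DMSO untreated growth and 100% = chloroquine plus artemisinin killed control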). As to conditions: P. falciparum Dd2 in RBCs, LDH growth readout, 72 h; at 2 µM; active compounds read high.
A short description of assay [2]: HepG2 cytotoxicity, primary screen, cytotoxicity control for P. falciparum antimalarial project, cell-based, ATP luminescence (AID 2303;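 active = inhibition above 50%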;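 also: 0% = DMSO wells and 100% = digitonin-killed cells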). To be noted: HepG2 viability, 24-48 h, at 10 µM, active compounds read high.
The target in assay [3] is L-lactate dehydrogenase (Plasmodium falciparum (isolate CDC / Honduras)) (UniProt Q27743). Briefly: PfLDH activity inhibition – cell lysate, 3D7 strain, counter-screen for P. falciparum growth inhibition project (AID 2304).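 Also: 0% = vehicle and 100% = reference inhibitor.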 To be noted: P. falciparum 3D7 crude extract, LDH APAD/NBT absorbance; at 2 µM; active compounds read high. (The purpose of a counterscreen is to sort out artefacts and off-target activity.)
Chain of L-lactate dehydrogenase (Plasmodium falciparum (isolate CDC / Honduras)) (Q27743 whole entry, looked up): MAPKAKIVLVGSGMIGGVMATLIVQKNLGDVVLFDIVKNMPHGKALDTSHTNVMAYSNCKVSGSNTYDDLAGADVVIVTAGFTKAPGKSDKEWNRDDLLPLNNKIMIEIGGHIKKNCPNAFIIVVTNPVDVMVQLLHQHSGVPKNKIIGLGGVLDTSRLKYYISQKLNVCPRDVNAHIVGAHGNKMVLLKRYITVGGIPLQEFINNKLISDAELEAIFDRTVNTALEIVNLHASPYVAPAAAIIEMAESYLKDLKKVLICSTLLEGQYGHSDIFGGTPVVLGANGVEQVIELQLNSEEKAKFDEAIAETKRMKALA

Assay [4] is described as follows: inhibition of 3D7 malaria parasite growth – strain 3D7 (AID 2306).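 Also: 0% = DMSO wells and 100% = chloroquine plus artemisinin control wells.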 As to conditions: P. falciparum 3D7 erythrocytic growth, LDH absorbance, 72 h; at 2 µM; active compounds read high.
The target of assay [5] is Calcium-dependent protein kinase 1 (Plasmodium falciparum (isolate 3D7)) (UniProt P62344). Briefly: PfCDPK1 kinase inhibitors, biochemical, TCAMS library (AID 1159585; cut-off not given, nearly all actives have IC50 up to about 0.98 µM;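 also: inhibitors leave more ATP so luminescence rises with inhibition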). As to conditions: recombinant PfCDPK1, Kinase-Glo ATP depletion luminescence. (Kinase-Glo reads ATP consumption through a luciferase reaction.)
Chain of Calcium-dependent protein kinase 1 (Plasmodium falciparum (isolate 3D7)) (P62344 whole entry, looked up): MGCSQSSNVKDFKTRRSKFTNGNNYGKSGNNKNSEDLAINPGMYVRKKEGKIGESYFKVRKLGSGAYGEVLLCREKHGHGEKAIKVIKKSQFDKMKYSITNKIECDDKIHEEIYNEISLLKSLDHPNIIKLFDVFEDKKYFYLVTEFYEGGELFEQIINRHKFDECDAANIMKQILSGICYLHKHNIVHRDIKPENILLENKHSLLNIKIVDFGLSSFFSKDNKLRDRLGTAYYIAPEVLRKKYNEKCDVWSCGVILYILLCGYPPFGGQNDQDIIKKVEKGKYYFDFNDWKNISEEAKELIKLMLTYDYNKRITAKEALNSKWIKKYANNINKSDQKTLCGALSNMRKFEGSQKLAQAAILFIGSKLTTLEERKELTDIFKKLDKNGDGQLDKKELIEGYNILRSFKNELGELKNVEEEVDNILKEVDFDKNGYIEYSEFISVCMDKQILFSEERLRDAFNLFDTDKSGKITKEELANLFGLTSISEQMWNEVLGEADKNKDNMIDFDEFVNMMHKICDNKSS
The target in assay [6] is Plasmodium falciparum protein kinase 6 (PK6, PF3D7_1337100) (UniProt Q8IDW1). The assay can be described thus: PfPK6 kinase inhibitors, biochemical, TCAMS library (AID 1159586). As to conditions: recombinant PfPK6, Kinase-Glo ATP depletion luminescence.
Chain of Plasmodium falciparum protein kinase 6 (PK6, PF3D7_1337100) (Q8IDW1 1-305): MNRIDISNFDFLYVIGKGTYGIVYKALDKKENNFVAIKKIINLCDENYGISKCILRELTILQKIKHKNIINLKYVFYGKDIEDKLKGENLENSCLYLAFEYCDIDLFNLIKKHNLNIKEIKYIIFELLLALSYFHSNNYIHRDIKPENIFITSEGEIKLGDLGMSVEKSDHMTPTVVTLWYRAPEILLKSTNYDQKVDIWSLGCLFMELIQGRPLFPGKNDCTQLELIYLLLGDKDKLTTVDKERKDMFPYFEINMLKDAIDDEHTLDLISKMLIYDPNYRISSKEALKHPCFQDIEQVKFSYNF
Assay [7] addresses Protein kinase 7 (PK7), Plasmodium falciparum 3D7 (PF3D7_0213400) (UniProt Q7YTF7). The assay can be described thus: inhibition of Plasmodium PK7 catalytic activity – biochemical, TCAMS antimalarial set, Kinase-Glo luminescence (AID 1159587). As to conditions: recombinant PfPK7, Kinase-Glo ATP depletion luminescence.
Assay [8] deals with Calcium-dependent protein kinase 4 (Plasmodium falciparum (isolate 3D7)) (UniProt Q8IBS5). The assay can be described thus: PfCDPK4 kinase inhibitors, biochemical, TCAMS library (AID 1159588; cut-off not given, nearly all actives have IC50 up to about 0.91 µM). To be noted: recombinant PfCDPK4, Kinase-Glo ATP depletion luminescence.
Chain of Calcium-dependent protein kinase 4 (Plasmodium falciparum (isolate 3D7)) (Q8IBS5 whole entry, looked up): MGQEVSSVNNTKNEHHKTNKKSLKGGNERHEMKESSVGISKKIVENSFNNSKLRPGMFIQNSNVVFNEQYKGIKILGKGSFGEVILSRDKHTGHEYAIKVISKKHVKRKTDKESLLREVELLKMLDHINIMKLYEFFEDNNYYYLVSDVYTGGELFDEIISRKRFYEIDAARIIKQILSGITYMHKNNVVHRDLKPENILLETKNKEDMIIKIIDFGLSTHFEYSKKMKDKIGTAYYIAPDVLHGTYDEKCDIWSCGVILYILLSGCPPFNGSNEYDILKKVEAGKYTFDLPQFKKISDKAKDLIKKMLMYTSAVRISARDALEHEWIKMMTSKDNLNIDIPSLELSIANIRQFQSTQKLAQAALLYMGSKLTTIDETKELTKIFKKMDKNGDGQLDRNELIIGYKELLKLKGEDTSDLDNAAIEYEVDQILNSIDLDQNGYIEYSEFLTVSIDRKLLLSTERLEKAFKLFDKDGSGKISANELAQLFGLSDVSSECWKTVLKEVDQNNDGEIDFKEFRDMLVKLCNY

Unmarked numbers belong to inactive results. For part of these data: Entries with a potency or affinity are not part of this list. The source made the active and inactive calls. Unless noted, no rule for the calls is given here.

A word on the inhibition: it is the drop in the measured response relative to a control, in per cent.

Chain of Protein kinase 7 (PK7), Plasmodium falciparum 3D7 (PF3D7_0213400) (Q7YTF7 1-343): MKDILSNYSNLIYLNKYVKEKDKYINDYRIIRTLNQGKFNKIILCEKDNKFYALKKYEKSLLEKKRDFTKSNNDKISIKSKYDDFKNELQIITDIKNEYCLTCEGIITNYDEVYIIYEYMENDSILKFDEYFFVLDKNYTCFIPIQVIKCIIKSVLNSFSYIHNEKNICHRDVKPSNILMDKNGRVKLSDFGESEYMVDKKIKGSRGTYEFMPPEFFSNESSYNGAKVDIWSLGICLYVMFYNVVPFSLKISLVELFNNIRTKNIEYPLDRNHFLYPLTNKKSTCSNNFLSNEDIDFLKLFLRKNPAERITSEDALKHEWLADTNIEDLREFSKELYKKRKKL

Consider `COc1ccc(O)c(C(=O)c2cnc3c(c2)c(-c2ccc(F)cc2)c(C#N)c(=O)n3C)c1`, for which the values for the growth inhibition in assay [1] and in assay [4] were 14% and 92% (active), respectively. For the same compound, the inhibition in assay [2] was 7%; in assay [3], -2%. In addition, the outcome in assay [5], in assay [6], in assay [7] and in assay [8] was inactive.
In the case of `CNc1c2c(nc3ccc(NC(=O)CCCCCCc4ccccc4)cc13)CCCC2`, the growth inhibition is 82% (active) in assay [1] and 100% (active) in assay [4]. Further, the inhibition in assay [2] and in assay [3] was 0% throughout. Also, the outcome in assay [5], in assay [6], in assay [7] and in assay [8] was inactive.
For the compound `CCCCCCCN1CC[C@@H](CCCc2ccnc3ccc(OCCN4CCOCC4)cc23)[C@@H](CC)C1`, the values for the growth inhibition in assay [1] and in assay [4] were 3% and 89% (active), respectively. Besides, the results for the inhibition in assay [2] and in assay [3] were 14% and 0%, respectively. Also, the result in assay [5], in assay [6], in assay [7] and in assay [8] was inactive.
With `O=C(NC1CCC1)C1CCN(C(c2ccccc2)c2cc(F)cc(F)c2)CC1` (stereo not drawn), the growth inhibition in assay [1] was 72% (active); in assay [4] it was 94% (active). For the same compound, the inhibition is 0% in assay [2] and -2% in assay [3]. Further, the outcome in assay [5], in assay [6], in assay [7] and in assay [8] was inactive.
Consider `O=C(Nc1ccc(Cl)cc1)N[C@H]1CCN(CCCCCNC(=O)[C@@H]2C[C@H]2c2ccc(Cl)c(Cl)c2)C1`, for which the growth inhibition in assay [1] is 1%; in assay [4], 96% (active). The inhibition in assay [2] was 24%; in assay [3] it was 1%. Moreover, the result in assay [5], in assay [6], in assay [7] and in assay [8] was inactive.
Take `O=C(/C=C/c1ccc(Cl)c(Cl)c1)NCCCCCN1CCC(c2c[nH]c3ccccc23)CC1`: the values for the growth inhibition in assay [1] and in assay [4] were 7% and 99% (active), respectively. Also, the inhibition in assay [2] was 33%; in assay [3], -2%. Further, the result in assay [5], in assay [6], in assay [7] and in assay [8] was inactive.
Regarding `CCCNS(=O)(=O)c1ccc(NC(=O)C(C)Oc2ccc([N+](=O)[O-])cc2)cc1` (stereo not drawn), the growth inhibition in assay [1] was 37%; in assay [4], 100% (active). Also, the inhibition in assay [2] and in assay [3] was 3% throughout. The outcome in assay [5], in assay [6], in assay [7] and in assay [8] was inactive.
On to `COc1ccc(NC(=O)NC2CCN(c3ccnc4cc(Cl)ccc34)CC2)cc1`, for which the growth inhibition in assay [1] was 64% (active); in assay [4] it was 83% (active). The inhibition in assay [2] was 5%; in assay [3], -10%. Besides, the outcome in assay [5], in assay [6], in assay [7] and in assay [8] was inactive.
For `CC1(C)N=C(N)N=C(N)N1OCCCc1ccc(Cl)cc1Cl`, the growth inhibition in assay [1] and in assay [4] was 95% (active) throughout. Further, the inhibition is 54% (active) in assay [2] and 0% in assay [3]. The result in assay [5], in assay [6], in assay [7] and in assay [8] was inactive.
For `Cc1cccc2[nH]c(-c3ccc(-c4ccc(NC(=O)Nc5ccc(Cl)c(Cl)c5)cc4)cc3)nc12`, the values for the growth inhibition in assay [1] and in assay [4] were 100% (active) and 101% (active), respectively. The inhibition in assay [2] was 37%; in assay [3], 0%. For the same compound, the result in assay [5], in assay [6], in assay [7] and in assay [8] was inactive.
Turning to `COc1ccc(-c2cccc(NC(=O)c3cccc(C#N)c3)c2)cc1CN(C)CCO`, the figures for the growth inhibition in assay [1] and in assay [4] were 30% and 96% (active), respectively. Also, the inhibition is 28% in assay [2] and -7% in assay [3]. For the same compound, the result in assay [5], in assay [6], in assay [7] and in assay [8] was inactive.
As for `Cc1cc(Nc2ccc(Cl)c(Cl)c2)n2nc(C)nc2n1`, the growth inhibition in assay [1] and in assay [4] was 97% (active) throughout. In addition, the values for the inhibition in assay [2] and in assay [3] were 6% and -4%, respectively. Besides, the result in assay [5], in assay [6], in assay [7] and in assay [8] was inactive.
Regarding `O=C(Nc1ccc(-c2cccc(-c3nc4ccc(C(F)(F)F)cc4[nH]3)c2)cc1)c1ccoc1`, the growth inhibition was 13% in assay [1] and 96% (active) in assay [4]. The inhibition was 52% (active) in assay [2] and -9% in assay [3]. For the same compound, the outcome in assay [5], in assay [6], in assay [7] and in assay [8] was inactive.
In the case of `Cc1ccc(C)c(NC(=O)NCCNc2ccnc(Nc3ccc(F)cc3)n2)c1`, the growth inhibition in assay [1] was 5%; in assay [4] it was 97% (active). In addition, the figures for the inhibition in assay [2] and in assay [3] were 21% and 6%, respectively. Also, the outcome in assay [5], in assay [6], in assay [7] and in assay [8] was inactive.
As to `Cc1cccc(CNc2nc(C)cc(N[C@@H](CC(C)C)C(=O)NCCOc3ccccc3)n2)c1`, the growth inhibition in assay [1] was 35%; in assay [4] it was 93% (active). For the same compound, the figures for the inhibition in assay [2] and in assay [3] were 15% and -1%, respectively. For the same compound, the result in assay [5], in assay [6], in assay [7] and in assay [8] was inactive.
As for `COc1ccc2nccc(N3CCC(NCc4ccc5c(n4)NC(=O)CS5)CC3)c2n1`, the growth inhibition in assay [1] was 63% (active); in assay [4], 100% (active). In addition, the results for the inhibition in assay [2] and in assay [3] were 14% and 6%, respectively. In addition, the result in assay [5], in assay [6], in assay [7] and in assay [8] was inactive.
Turning to `O=C1Nc2cccc3c2C1(CCCCN1CCC(c2c(-c4ccc(F)cc4)[nH]c4ccccc24)CC1)CCC3` (stereo not drawn), the growth inhibition in assay [1] was 28%; in assay [4] it was 91% (active). The inhibition is 25% in assay [2] and -4% in assay [3]. The result in assay [5], in assay [6], in assay [7] and in assay [8] was inactive.
For `CC(C)c1cc(N)c2cc(NC(=O)COCC(=O)Nc3ccc4nc(C(C)C)cc(N)c4c3)ccc2n1`, the growth inhibition in assay [1] and in assay [4] was 95% (active) each time. Besides, the values for the inhibition in assay [2] and in assay [3] were -8% and 0%, respectively. For the same compound, the outcome in assay [5], in assay [6], in assay [7] and in assay [8] was inactive.
In the case of `Nc1ncc(OC2CCCCC2)c(N)n1`, the growth inhibition is -1% in assay [1] and 94% (active) in assay [4]. The values for the inhibition in assay [2] and in assay [3] were -4% and -1%, respectively. The result in assay [5], in assay [6], in assay [7] and in assay [8] was inactive.
Take `O=C(Nc1ccc(Cl)cc1Cl)N[C@H]1CCN(CCCCCNC(=O)[C@@H]2C[C@H]2c2ccc(Cl)c(Cl)c2)C1`: the values for the growth inhibition in assay [1] and in assay [4] were 0% and 94% (active), respectively. Also, the inhibition in assay [2] was 37%; in assay [3] it was 2%. Besides, the result in assay [5], in assay [6], in assay [7] and in assay [8] was inactive.
As to `Cc1ccc(NC(=O)Nc2ccc(Cl)cc2)cc1-c1ccc(C(=O)Nc2ccncc2)cc1`, the growth inhibition in assay [1] is 63% (active); in assay [4], 99% (active). For the same compound, the inhibition in assay [2] is 54% (active); in assay [3], -1%. In addition, the result in assay [5], in assay [6], in assay [7] and in assay [8] was inactive.

These data come from PubChem BioAssay.
